# Laboratory results: ChEMBL document CHEMBL3988442, “University of Dundee, Small-Polar-MMV Screening Library” (2021)
# Target: T1, Methionyl-tRNA synthetase, putative (Leishmania donovani (strain BPK282A1)) (UniProt E9BF75)
# T1 sequence (whole entry): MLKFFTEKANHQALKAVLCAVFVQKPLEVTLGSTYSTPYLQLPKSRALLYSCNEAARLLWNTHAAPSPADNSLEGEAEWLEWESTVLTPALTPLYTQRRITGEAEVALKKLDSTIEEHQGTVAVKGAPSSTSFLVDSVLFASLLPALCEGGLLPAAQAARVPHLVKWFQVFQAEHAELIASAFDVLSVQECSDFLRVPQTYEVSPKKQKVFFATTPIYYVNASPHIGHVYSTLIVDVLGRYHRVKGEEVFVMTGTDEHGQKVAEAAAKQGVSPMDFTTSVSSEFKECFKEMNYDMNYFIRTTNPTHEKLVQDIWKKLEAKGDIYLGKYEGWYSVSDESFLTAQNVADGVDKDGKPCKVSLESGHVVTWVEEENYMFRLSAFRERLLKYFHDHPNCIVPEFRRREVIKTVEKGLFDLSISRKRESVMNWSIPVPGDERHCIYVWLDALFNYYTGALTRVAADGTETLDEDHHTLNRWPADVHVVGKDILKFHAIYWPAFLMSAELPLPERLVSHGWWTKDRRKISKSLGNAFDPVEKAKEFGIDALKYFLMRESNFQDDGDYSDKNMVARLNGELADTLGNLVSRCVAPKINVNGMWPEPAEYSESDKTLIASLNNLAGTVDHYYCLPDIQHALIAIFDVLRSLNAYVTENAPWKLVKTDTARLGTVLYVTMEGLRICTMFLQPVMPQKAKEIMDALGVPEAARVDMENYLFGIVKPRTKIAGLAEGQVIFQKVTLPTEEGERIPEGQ
# Assay: Leishmania donovani Methionine tRNA synthetase (LdMetRS):v7. Dose response assay
# Type: functional
# Design: conc 80 nM, time 150 minutes
smiles,measurement,setting,value
Cc1nc(N(C)CCC#N)c2c3c(sc2n1)CC(C)CC3 (stereo not given),PXC50,MAX_EFFECT 3.723404255,< 4
same,PXC50,MAX_EFFECT 5.699481865,< 4
CCOC(=O)c1sc2nc(C)nc(NC3CCCCC3)c2c1C,PXC50,MAX_EFFECT 13.06532663,< 4
same,PXC50,MAX_EFFECT 16.95331695,< 4
Cc1sc2nc(CCN)nc(N3CCN(S(C)(=O)=O)CC3)c2c1C,PXC50,MAX_EFFECT 9.660574413,< 4
same,PXC50,MAX_EFFECT 10.96605744,< 4
Cc1nc(NCC(C)(C)O)c2c3c(sc2n1)CCCC3,PXC50,MAX_EFFECT 11.84210526,< 4
same,PXC50,MAX_EFFECT 12.5,< 4
Cc1nc(N(C)CC(=O)N(C)C)c2c3c(sc2n1)CCC3,PXC50,MAX_EFFECT 0.0,< 4
same,PXC50,MAX_EFFECT 1.058201058,< 4
CCOCCCNc1nc(-c2ccc(C)cc2)cc(C(F)(F)F)n1,PXC50,MAX_EFFECT 5.102040816,< 4
same,PXC50,MAX_EFFECT 5.808080808,< 4
Cc1nc(NCCC(=O)NC(C)C)c2c3c(sc2n1)CCC3,PXC50,MAX_EFFECT -1.058201058,< 4
same,PXC50,MAX_EFFECT -2.133333333,< 4
CC(C)C[C@H](N)COc1ccc(OC(F)(F)F)c(F)c1,PXC50,MAX_EFFECT 10.87420043,< 4
same,PXC50,MAX_EFFECT 10.97308489,< 4
Cn1ccnc1CN1CCC(F)(F)C2(CCN(c3cnccn3)C2)C1 (stereo not given),PXC50,MAX_EFFECT 2.816901408,< 4
same,PXC50,MAX_EFFECT 9.074074074,< 4
N#Cc1cccc(Nc2nccc(N3CCC(NS(=O)(=O)c4cccc(C#N)c4)CC3)n2)c1,PXC50,MAX_EFFECT 35.34883721,< 4
same,PXC50,MAX_EFFECT 46.85314685,< 4
O=C(NCC1CCCCC1)c1cc(=O)c2cc[nH]c(=O)c2o1,PXC50,MAX_EFFECT 5.901116427,< 4
same,PXC50,MAX_EFFECT 6.333973129,< 4
CC(C)N1CCN(c2ccc3ccc(C(=O)NC4CCCC4)cn23)CC1,PXC50,"BOTTOM 0.093, HILLSLOPE 1.274308059, MAX_EFFECT 67.28971963, TOP 100.0",4.24
same,PXC50,"BOTTOM -1.582312145, HILLSLOPE 1.245531895, MAX_EFFECT 64.39909297, TOP 98.29335099",4.24
O=C(c1c[nH]cn1)N1CCC(F)(F)C2(CCN(c3ncccn3)C2)C1 (stereo not given),PXC50,MAX_EFFECT 6.572769953,< 4
same,PXC50,MAX_EFFECT 11.2962963,< 4
CS(=O)(=O)N1CCN(c2ccc3ccc(C(=O)NCC(=O)N4CCOCC4)cn23)CC1,PXC50,"BOTTOM 0.290613171, HILLSLOPE 1.637678219, MAX_EFFECT 51.19617225, TOP 53.26483222",4.83
same,PXC50,"BOTTOM 5.655540606, HILLSLOPE 2.540340494, MAX_EFFECT 56.3071298, TOP 55.42961413",4.8
CCN(CC)c1ccc2ccc(C(=O)N(C)C)cn12,PXC50,MAX_EFFECT 27.22222222,< 4
same,PXC50,MAX_EFFECT 35.21126761,< 4
CCc1nc(NCCCOC(C)C)c2c3c(sc2n1)CCC3,PXC50,MAX_EFFECT 10.56511057,< 4
same,PXC50,MAX_EFFECT 12.06030151,< 4
CCc1nc(NCCO)c2c3c(sc2n1)CCC3,PXC50,MAX_EFFECT 3.274559194,< 4
same,PXC50,MAX_EFFECT 5.852417303,< 4
COC(=O)c1sc2nc(C)nc(NCc3cccnc3)c2c1C,PXC50,MAX_EFFECT 10.38251366,< 4
same,PXC50,MAX_EFFECT 11.22994652,< 4
Cc1sc2nc(CCN)nc(N3CC(N4CCCCC4)C3)c2c1C,PXC50,MAX_EFFECT 21.14882507,< 4
same,PXC50,MAX_EFFECT 25.06527415,< 4
CS(=O)(=O)Nc1cccc2c(=O)cc(C(=O)NCC3CCCCC3)oc12,PXC50,MAX_EFFECT 0.797448166,< 4
same,PXC50,MAX_EFFECT 2.111324376,< 4
Nc1noc2ccc(-c3cnc4ccc(NCCN5CCS(=O)(=O)CC5)nn34)cc12,PXC50,MAX_EFFECT 6.106870229,< 4
same,PXC50,MAX_EFFECT 10.52631579,< 4
CCOC(=O)N1CCN(c2nc(C)nc3sc4c(c23)CCCC4)CC1,PXC50,MAX_EFFECT 14.58333333,< 4
same,PXC50,MAX_EFFECT 16.22807018,< 4
Cc1sc2nc(C(F)(F)F)nc(N3CCN(C)CC3)c2c1C,PXC50,MAX_EFFECT 6.788511749,< 4
same,PXC50,MAX_EFFECT 7.049608355,< 4
CC(O)CNc1nc(CN2CCCCC2)nc2sc3c(c12)CCCC3 (stereo not given),PXC50,MAX_EFFECT 8.108108108,< 4
same,PXC50,MAX_EFFECT 9.547738693,< 4
CC(C)C[C@H](N)COc1ccc(Cl)cc1-c1ccno1,PXC50,MAX_EFFECT 6.832298137,< 4
same,PXC50,MAX_EFFECT 8.742004264,< 4
CNc1ccc2ncc(-c3ccc4onc(N)c4c3)n2n1,PXC50,MAX_EFFECT 16.28498728,< 4
same,PXC50,MAX_EFFECT 18.85964912,< 4
COC(=O)CCNc1nc(CN2CCCCC2)nc2sc3c(c12)CCC3,PXC50,MAX_EFFECT 7.808564232,< 4.31
same,PXC50,MAX_EFFECT 7.888040712,< 4
O=C(NCC1(O)CCCCC1)c1cc(=O)c2cc[nH]c(=O)c2o1,PXC50,MAX_EFFECT 6.333973129,< 4
same,PXC50,MAX_EFFECT 9.409888357,< 4
COCCNc1nc(C)nc2sc3c(c12)CCCC3,PXC50,MAX_EFFECT 3.174603175,< 4
same,PXC50,MAX_EFFECT 4.266666667,< 4
CCc1nc(N2CCN(c3ncccn3)CC2)c2cc(CC)sc2n1,PXC50,MAX_EFFECT 23.46666667,< 4
same,PXC50,MAX_EFFECT 25.3968254,< 4
